# Experimental data as given in PubChem BioAssay (Tox21).
# A number with no mark means an inactive call. Results filed as inconclusive are left out. A call without a number means that no potency is given here. Activity calls are given as the source filed them. Unless noted, the call rests on the fitted dose curve; in most records, active means well fitted curve in the direction sought with a large enough effect in the repeat runs; inconclusive means weak or mixed curves; inactive means no such curve, though single readings can be large; an effect the other way counts as inactive or inconclusive.
# Tests used:
# [1] = target: Nuclear receptor subfamily 1 group I member 3 (Homo sapiens) (UniProt Q14994); test: qHTS assay to identify small molecule antagonists of the constitutive androstane receptor (CAR) signaling pathway (AID 1224838);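 further: HepG2 cells stably expressing hCAR with CYP2B6 luciferase reporter stimulated by CITCO; nearly all actives have a fitted effect of over 40% in size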
# Method in brief: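 Reporter luminescence was quantified after 24 h exposure of hCAR/CYP2B6-2.2kb double-stable HepG2 cells to compounds at 15 concentrations in the presence of 50 nM CITCO final.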
# [2] = target: Nuclear receptor subfamily 1 group I member 3 (Homo sapiens) (UniProt Q14994); test: qHTS assay to identify small molecule agonists of the constitutive androstane receptor (CAR) signaling pathway (AID 1224839); further: nearly all actives have a fitted effect of over 15% in size; further: potency means the concentration at half of the fitted maximal effect
# Method in brief: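 A 15-concentration quantitative screen uses HepG2 cells co-transfected stably with human CAR and CYP2B6-2.2kb reporter. Treatment lasts 24 h with 0.75 uM PK11195 final present; ONE-Glo luminescence is the signal.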
# [3] = qHTS assay to identify small molecule antagonists of the estrogen related receptor signaling pathway with the pleiotropic PPARgamma coactivator (PGC) from Tox21 10K library - cell viability counter screen (AID 1224840; active means well fitted cell-killing curve with a large enough effect in the repeat runs, not every such curve was filed as active; further: nearly all actives have a fitted effect of over 40% in size; further: potency means the concentration at half of the fitted maximal effect)
# Method in brief: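 Here the PGC/ERR cells serve as a cytotoxicity control: they are exposed to compounds for 17.5 hours at 37 C, and live-cell signal is quantified using CellTiter-Fluor fluorescence.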
# [4] = qHTS assay to identify small molecule antagonists of the estrogen related receptor signaling pathway with the pleiotropic PPARgamma coactivator (PGC) from Tox21 10K library (AID 1224841; call rule not given here; further: actives are mostly falling curves and most rising ones were filed inactive; nearly all actives have a fitted effect of over 50% in size; further: potency means the concentration at half of the fitted maximal effect)
# Method in brief: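 Each well held 2,000 PGC/ERR cells, pre-incubated six hours (37 C, 5% CO2). Test substances in DMSO were added by pin tool and left for 18 h at 37 C before luciferase detection by One-Glo.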
# [5] = qHTS assay to identify small molecule agonists of the estrogen related receptor signaling pathway with the pleiotropic PPARgamma coactivator (PGC) from Tox21 10K library (AID 1224842); further: nearly all actives have a fitted effect of over 15% in size
# Method in brief: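 PGC/ERR reporter cell line, 2,000 cells per well, incubated 6 h at 37 C before 23 nL compound in DMSO was added. After 18 h at 37 C, One-Glo luminescence read following 30 min at room temperature.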
# [6] = target: Thyrotropin receptor (Homo sapiens) (UniProt P16473); test: qHTS assay to identify small molecule agonists of the thyroid stimulating hormone receptor (TSHR) signaling pathway (AID 1224843; calls by dose curve; further: nearly all actives have a fitted effect of over 45% in size; further: potency means the concentration at half of the fitted maximal effect)
# Method in brief: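 TSHR-HEK293 cells in agonist mode, 30 min room-temperature step, then cAMP measured by competitive HTRF (cAMP-d2 with anti-cAMP cryptate) after 1 h at room temperature. Tested at 15 concentrations in triplicate.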
# [7] = qHTS assay to identify small molecule agonists of the hypoxia (HIF-1) signaling pathway - cell viability counter screen (AID 1224844; calls by dose curve; further: nearly all actives have a fitted effect of over 50% in size; further: potency means the concentration at half of the fitted maximal effect)
# Method in brief: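 Multiplexed with the HRE beta-lactamase assay, this viability read used CellTiter-Glo luminescence (30 min, RT) on HRE-bla ME-180 cells treated 17 hrs with compounds in 0.5% dialyzed FBS medium.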
# [8] = qHTS assay to identify small molecule agonists of H2AX (AID 1224845; active means well fitted activation curve with a large enough effect in the signal ratio in the repeat runs, not every such curve was filed as active; the % refers to the signal ratio; further: potency means the concentration at half of the fitted maximal effect)
# Method in brief: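 Wild-type CHO-K1 cells, plated overnight, exposed 3hr at 37C to 15 concentrations (0.76% DMSO final). Lysed, then HTRF anti-pH2AX (S139) cryptate and anti-H2AX-d2 antibodies, 24 hr room temperature; 665/620 nm emission read.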
# [9] = qHTS assay to identify small molecule agonists of H2AX - cell viability counter screen (AID 1224847; calls by dose curve; further: nearly all actives have a fitted effect of over 30% in size; further: potency means the concentration at half of the fitted maximal effect)
# Method in brief: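 We seed wild-type CHO-K1 cells overnight, treat them for 3 hr at 37C with compounds in 15-concentration series, and quantify remaining viability by CellTiter-Glo luminescence.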
# [10] = qHTS assay to identify small molecule antagonists of the estrogen related receptor (ERR) signaling pathway from Tox21 library (AID 1224848); further: nearly all actives have a fitted effect of over 50% in size; further: potency means the concentration at half of the fitted maximal effect
# Method in brief: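 ERR reporter cell line (from NTP) seeded 2,000 cells/well, rested 6 h at 37 C/5% CO2, then pin-dosed with compounds in DMSO. After 18 h at 37 C, ONE-Glo added; luminescence read after 30 min at room temperature.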
# [11] = qHTS assay to identify small molecule agonists of the estrogen related receptor (ERR) signaling pathway from Tox21 library (AID 1224849; calls by dose curve; further: nearly all actives have a fitted effect of over 15% in size); conditions: ERR reporter cell line, ONE-Glo luciferase, 18 h; at 92.4 µM (top of the series) unless noted
# Method in brief: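 Six hours post-seeding at 37 C/5% CO2, ERR cells receive DMSO-solubilised compounds; after 18 h at 37 C, ONE-Glo reagent is applied and luminescence recorded.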
# [12] = qHTS RealTime-Glo MT Cell Viability Assay in HEK293 cells - 32 hour (AID 1224868); further: nearly all actives have a fitted effect of over 50% in size; further: potency means the concentration at half of the fitted maximal effect
# Method in brief: (§1)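 HEK293 cells seeded with NanoLuc/prosubstrate reagent, rested 5 h at 37 C, then dosed and kept at 37 C up to 40 h. Nonlytic real-time luminescence from viable cells read at 0, 8, 16, 24, 32 and 40 h.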
# [13] = A CellTox Green Cytotoxicity Assay to monitor cytotoxicity in HEK293 cells - 0 hour (AID 1224869); further: nearly all actives have a fitted effect of over 50% in size
# Method in brief: (§2)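 Seeding of HEK293 cells together with cytotoxicity dye preceded a 5 h incubation at 37 C/5% CO2. Test compounds in DMSO were then added and fluorescence monitored across 40 h.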
# [14] = qHTS RealTime-Glo MT Cell Viability Assay in HepG2 cells - 40 hour (AID 1224870); further: nearly all actives have a fitted effect of over 50% in size
# Method in brief: (§3)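 HepG2 cells (600/well) mixed with RealTime-Glo MT reagent, settled 5 h at 37 C/5% CO2 before compound addition. Nonlytic NanoLuc luminescence from viable-cell prosubstrate reduction read repeatedly during 40 h treatment at 37 C.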
# [15] = A CellTox Green Cytotoxicity Assay to monitor cytotoxicity in HEK293 cells - 40 hour (AID 1224871); further: nearly all actives have a fitted effect of over 45% in size
# Method in brief: as §2
# [16] = qHTS RealTime-Glo MT Cell Viability Assay in HEK293 cells - 16 hour (AID 1224872); further: nearly all actives have a fitted effect of over 50% in size; further: potency means the concentration at half of the fitted maximal effect
# Method in brief: as §1
# [17] = qHTS RealTime-Glo MT Cell Viability Assay in HEK293 cells - 40 hour (AID 1224874); conditions: RealTime-Glo luminescence; max response: active compounds read low; further: nearly all actives have a fitted effect of over 50% in size; further: potency means the concentration at half of the fitted maximal effect
# Method in brief: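 Tox21 screen in HEK293 using RealTime-Glo MT chemistry, with cells and reagent co-dispensed. Luminescence proportional to viable cell number was captured at intervals during 40 h compound exposure at 37 C.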
# [18] = qHTS assay to identify small molecule agonists of the hypoxia (HIF-1) signaling pathway (AID 1224846; active means well fitted activation curve with a large enough effect in the signal ratio in the repeat runs, not every such curve was filed as active; the % refers to the signal ratio)
# Method in brief: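 Hypoxia-pathway activation was scored as increased beta-lactamase from an HRE-controlled reporter in ME-180 cells; plated at 2,000 cells per well with 0.5% dialyzed FBS, they were exposed 17 hrs to compounds and then given CCF4-AM.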
# [19] = qHTS RealTime-Glo MT Cell Viability Assay in HepG2 cells - 8 hour (AID 1224873); further: nearly all actives have a fitted effect of over 55% in size; further: potency means the concentration at half of the fitted maximal effect
# Method in brief: as §3
# [20] = qHTS RealTime-Glo MT Cell Viability Assay in HepG2 cells - 24 hour (AID 1224867); further: nearly all actives have a fitted effect of over 50% in size; further: potency means the concentration at half of the fitted maximal effect
# Method in brief: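 HepG2 cells (600/well) were dispensed with RealTime-Glo reagents, incubated 5 h at 37 °C, then treated with compounds in DMSO for up to 40 h. Nonlytic NanoLuc luminescence reflecting viable cells was read at each stated time point.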
# Sequence of Thyrotropin receptor (Homo sapiens) (P16473 whole entry, looked up): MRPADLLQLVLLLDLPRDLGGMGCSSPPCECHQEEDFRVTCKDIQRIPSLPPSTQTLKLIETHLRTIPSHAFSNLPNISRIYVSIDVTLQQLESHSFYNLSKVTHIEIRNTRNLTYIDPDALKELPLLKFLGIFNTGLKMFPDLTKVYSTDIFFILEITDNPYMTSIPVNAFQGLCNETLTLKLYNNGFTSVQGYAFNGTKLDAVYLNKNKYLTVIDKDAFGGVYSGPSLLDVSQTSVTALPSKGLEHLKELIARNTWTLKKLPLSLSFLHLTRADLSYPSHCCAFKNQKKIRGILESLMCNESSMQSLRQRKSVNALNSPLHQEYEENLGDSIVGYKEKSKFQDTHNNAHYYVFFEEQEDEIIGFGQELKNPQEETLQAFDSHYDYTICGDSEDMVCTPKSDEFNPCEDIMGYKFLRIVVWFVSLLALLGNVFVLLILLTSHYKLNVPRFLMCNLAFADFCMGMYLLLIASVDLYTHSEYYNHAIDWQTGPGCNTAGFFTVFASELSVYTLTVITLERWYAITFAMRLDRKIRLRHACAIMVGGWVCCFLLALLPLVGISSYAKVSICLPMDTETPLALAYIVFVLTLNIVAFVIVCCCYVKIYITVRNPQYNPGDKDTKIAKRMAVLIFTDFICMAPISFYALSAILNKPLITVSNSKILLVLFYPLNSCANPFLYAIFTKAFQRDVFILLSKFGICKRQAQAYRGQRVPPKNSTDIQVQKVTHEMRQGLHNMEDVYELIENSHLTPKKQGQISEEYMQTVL
# Sequence of Nuclear receptor subfamily 1 group I member 3 (Homo sapiens) (Q14994 whole entry, looked up): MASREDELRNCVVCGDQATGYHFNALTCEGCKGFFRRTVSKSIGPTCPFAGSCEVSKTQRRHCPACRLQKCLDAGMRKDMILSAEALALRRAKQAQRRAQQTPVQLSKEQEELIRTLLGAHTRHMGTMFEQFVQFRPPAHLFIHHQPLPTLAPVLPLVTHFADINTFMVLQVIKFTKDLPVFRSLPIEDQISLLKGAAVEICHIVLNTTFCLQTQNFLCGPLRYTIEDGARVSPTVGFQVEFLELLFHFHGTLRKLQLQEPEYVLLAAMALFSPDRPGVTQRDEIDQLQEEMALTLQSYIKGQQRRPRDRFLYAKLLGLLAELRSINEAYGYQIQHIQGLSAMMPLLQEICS
smiles,measurement,setting,value
Nc1cc([N+](=O)[O-])ccc1Cl,Potency,[1],inactive
same,Potency,[2],inactive
same,Potency,[3],inactive
same,Potency,[4],inactive
same,Potency,[5],inactive
same,Potency,[6],inactive
same,Potency,[7],inactive
same,Potency,[8],inactive
same,Potency,[9],inactive
same,Potency,[10],inactive
same,"activity change, positive = activation",[11],1.59%
same,Potency,[12],inactive
same,Potency,[13],inactive
same,Potency,[14],inactive
same,Potency,[15],inactive
same,Potency,[16],inactive
same,max response,[17],0.705%
NC(=O)c1ccccc1Cl,Potency,[1],inactive
same,Potency,[2],inactive
same,Potency,[3],inactive
same,Potency,[5],inactive
same,Potency,[7],inactive
same,Potency,[8],inactive
same,Potency,[18],inactive
same,Potency,[9],inactive
same,Potency,[10],inactive
same,"activity change, positive = activation",[11],3.13%
same,Potency,[12],inactive
same,Potency,[13],inactive
same,Potency,[14],inactive
same,Potency,[16],inactive
same,Potency,[19],inactive
same,max response,[17],-1.02%
CCCC(C)C=O (stereo not given),Potency,[1],inactive
same,Potency,[2],inactive
same,Potency,[3],inactive
same,Potency,[4],inactive
same,Potency,[5],inactive
same,Potency,[6],inactive
same,Potency,[7],inactive
same,Potency,[8],inactive
same,Potency,[18],inactive
same,Potency,[9],inactive
same,Potency,[10],inactive
same,"activity change, positive = activation",[11],4.95%
same,Potency,[20],inactive
same,Potency,[12],inactive
same,Potency,[14],inactive
same,Potency,[16],inactive
same,Potency,[19],inactive
same,max response,[17],0.0424%
CCCCCCCCSCc1cc(C)c(O)c(CSCCCCCCCC)c1,Potency,[1],inactive
same,Potency,[2],inactive
same,Potency,[3],inactive
same,Potency,[4],inactive
same,Potency,[5],inactive
same,Potency,[6],inactive
same,Potency,[7],inactive
same,Potency,[8],inactive
same,Potency,[18],inactive
same,Potency,[9],inactive
same,Potency,[10],inactive
same,"activity change, positive = activation",[11],3.09%
same,Potency,[20],inactive
same,Potency,[12],inactive
same,Potency,[13],inactive
same,Potency,[14],inactive
same,max response,[17],-17.7%
C=C1C(CCl)(CCl)C2(Cl)C(Cl)C(Cl)C1(Cl)C2(Cl)Cl (stereo not given),Potency,[1],inactive
same,Potency,[2],8.53 µM (active)
same,Potency,[3],53.8 µM (active)
same,Potency,[4],60.4 µM (active)
same,Potency,[5],inactive
same,Potency,[6],17 µM (active)
same,Potency,[7],24.3 µM (active)
same,Potency,[8],99.6 µM (active)
same,Potency,[9],99.6 µM (active)
same,Potency,[10],60.4 µM (active)
same,"activity change, positive = activation",[11],-73.9%
same,Potency,[13],inactive
same,Potency,[14],inactive
same,Potency,[16],48.4 µM (active)
CCCCCCCCOC(=O)c1cc(O)c(O)c(O)c1,Potency,[1],inactive
same,Potency,[2],inactive
same,Potency,[3],34.4 µM (active)
same,Potency,[5],inactive
same,Potency,[6],inactive
same,Potency,[7],inactive
same,Potency,[9],89.8 µM (active)
same,Potency,[10],3.44 µM (active)
same,"activity change, positive = activation",[11],-45.2%
same,Potency,[20],19.5 µM (active)
same,Potency,[12],11 µM (active)
same,Potency,[16],6.92 µM (active)
same,Potency,[19],17.4 µM (active)
same,Potency,[17],11 µM (active)
Clc1ccc2c(Cl)ccnc2c1,Potency,[1],inactive
same,Potency,[2],inactive
same,Potency,[3],inactive
same,Potency,[4],inactive
same,Potency,[5],inactive
same,Potency,[6],inactive
same,Potency,[7],inactive
same,Potency,[8],inactive
same,Potency,[18],inactive
same,Potency,[9],inactive
same,Potency,[10],inactive
same,"activity change, positive = activation",[11],1.29%
same,Potency,[20],inactive
same,Potency,[12],inactive
same,Potency,[13],inactive
same,Potency,[14],inactive
same,Potency,[16],inactive
same,Potency,[19],inactive
same,max response,[17],-6.98%
